Data reported in PubChem BioAssay (Tox21).
Where “and” joins values, the source holds several entries; their conditions need not be identical. Equal values may be shown once. Records with an inconclusive call do not appear. More than one record can exist for a structure, and the calls need not agree. Calls of active or inactive are those of the source. The call rests on the fitted dose curve; in most records, active means well fitted inhibition curve with a large enough effect in the repeat runs; inconclusive means weak or mixed curves; inactive means no such curve, though single readings can be large or run the other way.

Each compound was assayed against Cytochrome P450 3A4 (Homo sapiens) (UniProt P08684) (assay: Cytochrome P450 Family 3 Subfamily A Member 4 (CYP3A4) small molecule antagonists: luciferase reporter qHTS assay (AID 1671201; further: nearly all actives have a fitted effect of over 50% in size)). Details: P450-Glo CYP3A4 enzyme, luciferin luminescence, 1 h; series mostly up to 115 µM; activity change, negative = inhibition: at the top concentration.
From the text: National Center for Advancing Translational Sciences [NCATS]
U.S. Environmental Protection Agency [EPA]
National Institutes of Environmental Health Sciences [NIEHS]
National Toxicology Program [NTP]
U.S. Food and Drug Administration [FDA]
Cytochrome P450 (CYP) enzymes are membrane-bound hemeproteins that play a key role in metabolism of drugs and xenobiotics. Evaluation of the effect of chemicals on CYP isozymes is useful to minimize the adverse drug reactions and toxicities in drug development process. Tox21 chemicals were tested for their effect on CYP enzyme activities by using P450-Glo (TM) screening systems (Promega Corporation, Madison, WI). These systems provide a luminescent method containing proluciferin substrates and are converted to luciferin products by CYP isozymes. The luciferin products formed are detected with a luciferin detection reagent, and the amount of light produced is proportional to CYP activity. P450-Glo (TM) CYP3A4 screening system (Catalog. No. V9910) was used to detect the compounds that interfere in CYP3A4 activity. The positive control compound used for CYP3A4 assay is ketoconazole (Sigma-Aldrich, St. Louis, MO).
Tox21 Assay Protocol Summary:
Two ul of enzyme-substrate mix was dispensed into medium binding white/solid 1536-well plates (Greiner Bio-One North America Inc., Monroe, NC) using a BioRaptr Flying Reagent Dispenser (FRD, Beckman Coulter, Brea, CA). Compounds dissolved in DMSO and positive control (ketoconazole) were transferred to the assay plates at 23 nl using a Pintool station (Wako, San Diego, CA). The assay plates were incubated at room temperature for 10 min. Then 2 ul of NADPH regeneration solution was added to each well of the assay plates using an FRD and incubated at room temperature for 1 h. The reaction was stopped by adding 4 ul of detection reagent using an FRD and after 20 min incubation at room temperature the luminescence signal was measured using a ViewLux plate reader (Perkin Elmer, Shelton, CT). Data were expressed as relative luminescence units.
On the % scale 0 is the no-effect control and ±100 the full control effect; potency means the concentration at half of the fitted maximal effect.

Sequence of Cytochrome P450 3A4 (Homo sapiens) (P08684 whole entry, looked up): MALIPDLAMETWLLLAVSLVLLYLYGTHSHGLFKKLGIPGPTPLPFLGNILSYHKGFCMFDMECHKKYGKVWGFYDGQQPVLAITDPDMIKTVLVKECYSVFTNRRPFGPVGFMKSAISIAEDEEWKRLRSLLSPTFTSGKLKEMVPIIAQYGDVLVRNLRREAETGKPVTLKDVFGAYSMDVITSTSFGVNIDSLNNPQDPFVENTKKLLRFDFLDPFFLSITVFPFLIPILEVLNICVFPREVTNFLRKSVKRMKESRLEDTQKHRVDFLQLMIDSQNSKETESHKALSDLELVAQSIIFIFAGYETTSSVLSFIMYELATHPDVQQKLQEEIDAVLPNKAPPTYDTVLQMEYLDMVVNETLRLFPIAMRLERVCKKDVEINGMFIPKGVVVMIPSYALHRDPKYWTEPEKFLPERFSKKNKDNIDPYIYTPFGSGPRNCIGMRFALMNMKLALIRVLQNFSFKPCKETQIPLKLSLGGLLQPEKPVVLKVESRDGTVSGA

SMILES	activity change, negative = inhibition	Potency
CCCCCCCCCCCCCCNCCO	-15.5% [at 52.9 µM] (inactive)	
O=C1NC2CCCCN2C12CCN(CCCN1c3ccccc3CCc3ccc(Cl)cc31)CC2 (stereo not given)	70.5% [at 52.9 µM] (inactive)	
Cc1cncc(C)c1	9.6% (inactive)	
C=C[C@](C)(O)CC[C@@H]1[C@@]2(C)CCCC(C)(C)[C@@H]2CC[C@@]1(C)O		5.03 µM (active)
CCCCCCCCCCCCOC(=O)c1cc(O)c(O)c(O)c1		17.8 µM (active) and 20 µM (active)
Cc1cc(Nc2ccc(O)cc2)ccc1N		7.93 µM (active)
Cc1cccc(Br)c1	79% (inactive)	
CCOC(=O)CN	-16.4% (inactive)	
SCCCCCCCCS	0.695% (inactive)	
CC(=O)Oc1ccc(C2(c3ccc(OC(C)=O)cc3)Oc3ccccc3NC2=O)cc1	-18.2% [at 52.9 µM] (inactive)	
CC(C)(c1cc(Br)c(O)c(Br)c1)c1cc(Br)c(O)c(Br)c1		56.2 µM (active) and inactive
CCOC(/C=C(\C)CCC=C(C)C)OCC	2.91% (inactive)	
Clc1cccnc1	13.6% (inactive)	
CCN(CC)CCNc1ccc(CO)c2sc3ccccc3c(=O)c12	-14.7% [at 52.9 µM] (inactive)	
C/C=C/CO	3.54% (inactive)	
CCOC(=O)COc1ccc(C)cc1	1.03% (inactive)	
CC1CCCNC1 (stereo not given)	0.104% (inactive)	
C=CC(C)C#N (stereo not given)	0.331% (inactive)	
c1cc(OCC2CO2)cc(OCC2CO2)c1 (stereo not given)		35.3 µM (active)
CCCCCCCCCCCCN(CCO)CCO	-13.7% (inactive)	

SMILES	activity change, negative = inhibition	Potency
C=C(c1ccc(C(=O)O)cc1)c1cc2c(cc1C)C(C)(C)CCC2(C)C	-17.3% [at 52.9 µM] (inactive)	
CCCCCCCC/C=C\CCCCCCCC(=O)OCCOC(=O)CCCCCCC/C=C\CCCCCCCC		10.4 µM (active)
CCc1ccc(C)nc1	11% (inactive)	
O=C=NCc1cccc(CN=C=O)c1		4.25 µM (active)
CSc1ccc2c(c1)N(CCC1CCCCN1C)c1ccccc1S2 (stereo not given)	-0.177% [at 52.9 µM] (inactive)	
CC(O)C#CC(C)O (stereo not given)	-9.38% (inactive)	
N#CSCSc1nc2ccccc2s1	-13.2% (inactive)	
ClC/C=C\CCl	-3.45% (inactive)	
Cc1ccc2ccc3cccc4ccc1c2c34		20 µM (active)
C=CC(=C)CC/C=C(\C)CCC=C(C)C		16.9 µM (active)
CC1(C)C(=O)N(CO)C(=O)N1CO	3.57% (inactive)	
CC(C)=CCCC(C)O (stereo not given)	-2.33% (inactive)	
CCCN(CCc1cccs1)[C@H]1CCc2c(O)cccc2C1	122% [at 52.9 µM] (inactive)	
CCCCCCC(C)OC(=O)COc1nc(F)c(Cl)c(N)c1Cl (stereo not given)		7.96 µM (active)
CCCCCCOc1cc(C)c(O)c(C)c1C		28.6 µM (active)
O=C1OC(=O)c2cccc3cccc1c23	22.7% (inactive)	
Cc1cnccn1	4.91% (inactive)	
CCOC(OCC)C(=O)c1ccccc1	30% (inactive)	
CC(C)(C)CC(C)(C)c1ccccc1O		63.6 µM (active)
CC=O	-7.15% (inactive)	
